Data reported in PubChem BioAssay.
The source made the active and inactive calls.

Tests used:
Albumin (Bos taurus) = Albumin (Bos taurus) (UniProt P02769); assay: compounds binding labelled BSA control protein – biochemical, small-molecule microarray, Alexa647 label, 635/667 nm fluorescence, artefact control for SMM control protein annotation, profiling panel (AID 1118); details: BSA-A647 binding, fluorescence 635 nm, higher = more signal;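 further: score merges 667 nm emission intensity and signal-to-noise per printed compound spot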
[1] = probe aXIP binding to arrayed compounds – biochemical, NeuroSMM set, 635/667 nm fluorescence, primary screen (AID 1119); details: small-molecule microarray, higher = more signal, called active from +8 up or from −8 down;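 further: probe is the protein aXip251-270 applied at 1 µg/mL to compound-printed slides; binding of probe to printed compounds measured as 667 nm fluorescence plus signal to noise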
[2] = probe aNOTCH3 binding on compound microarray – biochemical, small-molecule microarray, 635/667 nm fluorescence, primary screen (AID 1120); details: higher = more signal;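 further: probe is a biotin-tagged antibody raised against NOTCH3 rather than NOTCH3 protein; score merges spot fluorescence near 667 nm with spot signal to noise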
[3] = probe aNOTCH2 binding on compound microarray – biochemical, small-molecule microarray, 635/667 nm fluorescence, primary screen (AID 1121); details: higher = more signal;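 further: score merges feature fluorescence read at 667 nm with its signal to noise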
[4] = target: Carbonic anhydrase 2 (Homo sapiens) (UniProt P00918); assay: compounds binding carbonic anhydrase 2 – biochemical, small-molecule microarray, Alexa647-labelled CAII, profiling panel (AID 1122); details: CAII-A647 binding fluorescence, higher = more signal
[5] = COS7 lysate on small-molecule microarray, probe aHis, 635 nm (AID 1123); details: COS7 cell lysate, fluorescence, higher = more signal;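 further: z-score combines 667nm fluorescence intensity with signal-to-noise per printed compound spot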
[6] = probe aLAP1 signal on lysate-treated microarray – cell lysate, small-molecule microarray, COS7 lysate, primary screen (AID 1124); details: probe aLAP1, fluorescence, higher = more signal;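 further: lysate comes from COS7 cells expressing LAP1 and is applied at 0.3 µg/mL; score merges spot fluorescence near 667 nm with signal-to-noise over triplicate slides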
Sam68 (KHDRBS1) = assay: compounds binding KHDRBS1 protein – biochemical, small-molecule microarray, 635 nm fluorescence, primary screen (AID 1125); details: higher = more signal;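 further: score merges 667 nm channel intensity with signal to noise over triplicate slides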
[7] = system: Chordin-like protein 2 (CHRDL2); assay: compounds binding chordin-like 2 – biochemical, small-molecule microarray, 635 nm fluorescence, primary screen (AID 1126); details: fluorescence 635 nm, higher = more signal;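 further: printed compound slides probed with Chrdl2 protein at 4 µg/mL for 1 h at 4 C; score merges 667 nm emission intensity with signal to noise over three replicate slides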
[8] = target: Concanavalin-A (Canavalia ensiformis) (UniProt P02866); assay: compounds binding concanavalin A lectin – biochemical, small-molecule microarray, Alexa647 label, 635 nm, artefact control for SMM control protein annotation, primary screen (AID 1127); details: ConA-A647 binding fluorescence, higher = more signal;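 further: z combines 667 nm emission intensity with signal-to-noise across three replicate slides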
[9] = compounds binding Alexa647 anti-His antibody – biochemical, small-molecule microarray, 635 nm fluorescence, artefact control for SMM control protein annotation, primary screen (AID 1128); details: higher = more signal;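 further: score merges feature fluorescence with signal-to-noise for each printed compound spot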
[10] = system: Human papillomavirus type 1a E7 protein (residues 1-88); assay: HPV1a E7 small-molecule binders, primary screen, biochemical, small-molecule microarray, residues 1-88, 635 nm (AID 1129); details: small-molecule microarray binding, fluorescence 635 nm; higher = more signal
[11] = target: Focal adhesion kinase 1 (Homo sapiens) (UniProt Q05397); assay: PTK2 protein binding on printed compound slides – biochemical, small-molecule microarray, 635/667 nm fluorescence, BSA, DTT, primary screen (AID 1130); details: 635 nm fluorescence, higher = more signal;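 further: composite of spot emission at 667 nm and signal to noise over triplicate slides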
[12] = system: Fibrinogen (Alexa647-labelled); assay: Alexa647-fibrinogen binding to printed small molecules – biochemical, small-molecule microarray, 635/667 nm fluorescence, artefact control for SMM control-protein annotation, profiling panel (AID 1131); details: fibrinogen-A647 binding fluorescence, higher = more signal;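 further: z-score merges 667 nm fluorescence with per-spot signal-to-noise over triplicate slides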
[13] = target: Follistatin (Homo sapiens) (UniProt P19883); assay: FST protein binding to printed compounds – biochemical, small-molecule microarray, 635/667 nm fluorescence, primary screen (AID 1132); details: 635 nm fluorescence, higher = more signal
[14] = target: Fibroblast growth factor 2 (Homo sapiens) (UniProt P09038); assay: basic fibroblast growth factor binding to printed compounds – biochemical, small-molecule microarray, 635/667 nm fluorescence, primary screen (AID 1133); details: FGF2, fluorescence 635/667, higher = more signal
[15] = JC-1 mitochondrial potential readout, lung cancer cells – cell-based, A549, JC-1 fluorescence, basal, 24 h, 100 nL, profiling panel (AID 1138); details: higher = more signal;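 further: A549 lung adenocarcinoma cells under basal conditions with no added stimulus; test concentration not given here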
Lefty1 = Lefty1 protein binding to printed compounds – biochemical, small-molecule microarray, 635/667 nm fluorescence, primary screen (AID 1139); details: fluorescence 635/667, higher = more signal
[16] = system: wheat germ agglutinin (Triticum aestivum), Alexa647-labelled; assay: Alexa647-WGA lectin binding to printed small molecules – biochemical, small-molecule microarray, 635/667 nm fluorescence, artefact control for SMM control-protein annotation, profiling panel (AID 1140); details: WGA-A647 binding, 635 nm fluorescence, higher = more signal;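 further: score merges 667 nm feature emission with signal to noise over triplicate slides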
[17] = target: Luciferin 4-monooxygenase (Photinus pyralis) (UniProt P08659); assay: inhibition of purified Photinus pyralis luciferase – biochemical, luminescence, purified enzyme, 2006 set, primary screen (AID 1141); details: purified firefly luciferase, SteadyGlo luminescence, 30 min; higher = more signal, called active from +8 up or from −8 down;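 further: cell-free assay with purified firefly luciferase at 100 ng per well in PBS; test concentration not given here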
Sequence of Luciferin 4-monooxygenase (Photinus pyralis) (P08659 whole entry, looked up): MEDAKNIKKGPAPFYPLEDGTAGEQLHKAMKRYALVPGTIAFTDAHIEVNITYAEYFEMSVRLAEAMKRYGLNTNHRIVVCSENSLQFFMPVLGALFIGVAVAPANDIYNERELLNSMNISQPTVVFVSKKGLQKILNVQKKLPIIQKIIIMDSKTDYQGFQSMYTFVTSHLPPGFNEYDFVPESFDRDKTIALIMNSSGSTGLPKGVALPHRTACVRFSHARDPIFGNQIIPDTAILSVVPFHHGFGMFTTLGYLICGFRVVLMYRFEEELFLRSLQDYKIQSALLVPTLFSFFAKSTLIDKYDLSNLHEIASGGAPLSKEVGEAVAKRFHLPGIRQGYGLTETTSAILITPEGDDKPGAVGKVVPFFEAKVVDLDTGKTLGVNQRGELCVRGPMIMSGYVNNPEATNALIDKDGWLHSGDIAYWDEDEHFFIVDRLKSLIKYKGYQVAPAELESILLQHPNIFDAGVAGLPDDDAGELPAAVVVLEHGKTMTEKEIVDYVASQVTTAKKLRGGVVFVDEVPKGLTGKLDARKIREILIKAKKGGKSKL

Sequence of Focal adhesion kinase 1 (Homo sapiens) (Q05397 whole entry, looked up): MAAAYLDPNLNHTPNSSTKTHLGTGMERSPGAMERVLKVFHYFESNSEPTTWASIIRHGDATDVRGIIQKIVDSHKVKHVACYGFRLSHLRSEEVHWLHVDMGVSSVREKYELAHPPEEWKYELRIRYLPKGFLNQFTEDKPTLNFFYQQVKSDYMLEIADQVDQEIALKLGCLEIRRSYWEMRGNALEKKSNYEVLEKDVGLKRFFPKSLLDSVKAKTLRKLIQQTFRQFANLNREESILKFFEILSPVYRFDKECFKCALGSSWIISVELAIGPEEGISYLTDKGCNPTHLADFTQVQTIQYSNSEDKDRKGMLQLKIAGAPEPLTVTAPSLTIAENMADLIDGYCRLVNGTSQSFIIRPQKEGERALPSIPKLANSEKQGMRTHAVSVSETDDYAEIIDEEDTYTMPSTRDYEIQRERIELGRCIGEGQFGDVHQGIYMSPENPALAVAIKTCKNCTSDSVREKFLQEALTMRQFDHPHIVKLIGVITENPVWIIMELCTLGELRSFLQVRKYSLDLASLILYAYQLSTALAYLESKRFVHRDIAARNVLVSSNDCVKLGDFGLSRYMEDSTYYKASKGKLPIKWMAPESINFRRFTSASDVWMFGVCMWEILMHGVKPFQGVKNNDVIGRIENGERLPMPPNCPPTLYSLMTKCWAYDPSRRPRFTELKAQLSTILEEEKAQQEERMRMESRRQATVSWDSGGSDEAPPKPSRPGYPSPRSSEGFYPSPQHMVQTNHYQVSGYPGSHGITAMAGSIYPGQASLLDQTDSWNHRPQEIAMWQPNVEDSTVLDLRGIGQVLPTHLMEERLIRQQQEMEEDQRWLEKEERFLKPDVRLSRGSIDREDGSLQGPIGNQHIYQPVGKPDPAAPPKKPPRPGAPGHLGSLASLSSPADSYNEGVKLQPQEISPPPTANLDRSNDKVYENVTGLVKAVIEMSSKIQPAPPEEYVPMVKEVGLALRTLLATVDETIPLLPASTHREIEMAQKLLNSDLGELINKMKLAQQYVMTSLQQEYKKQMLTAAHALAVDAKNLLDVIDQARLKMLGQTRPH
Sequence of Follistatin (Homo sapiens) (P19883 whole entry, looked up): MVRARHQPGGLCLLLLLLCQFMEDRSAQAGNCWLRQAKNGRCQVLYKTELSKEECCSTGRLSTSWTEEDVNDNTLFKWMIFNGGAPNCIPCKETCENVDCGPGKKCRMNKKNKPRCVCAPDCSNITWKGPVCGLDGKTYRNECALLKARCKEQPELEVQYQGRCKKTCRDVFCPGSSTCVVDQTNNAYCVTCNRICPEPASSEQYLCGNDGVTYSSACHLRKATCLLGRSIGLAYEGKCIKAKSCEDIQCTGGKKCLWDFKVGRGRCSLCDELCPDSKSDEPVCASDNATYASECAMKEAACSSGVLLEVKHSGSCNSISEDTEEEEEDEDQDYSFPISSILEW
Sequence of Albumin (Bos taurus) (P02769 whole entry, looked up): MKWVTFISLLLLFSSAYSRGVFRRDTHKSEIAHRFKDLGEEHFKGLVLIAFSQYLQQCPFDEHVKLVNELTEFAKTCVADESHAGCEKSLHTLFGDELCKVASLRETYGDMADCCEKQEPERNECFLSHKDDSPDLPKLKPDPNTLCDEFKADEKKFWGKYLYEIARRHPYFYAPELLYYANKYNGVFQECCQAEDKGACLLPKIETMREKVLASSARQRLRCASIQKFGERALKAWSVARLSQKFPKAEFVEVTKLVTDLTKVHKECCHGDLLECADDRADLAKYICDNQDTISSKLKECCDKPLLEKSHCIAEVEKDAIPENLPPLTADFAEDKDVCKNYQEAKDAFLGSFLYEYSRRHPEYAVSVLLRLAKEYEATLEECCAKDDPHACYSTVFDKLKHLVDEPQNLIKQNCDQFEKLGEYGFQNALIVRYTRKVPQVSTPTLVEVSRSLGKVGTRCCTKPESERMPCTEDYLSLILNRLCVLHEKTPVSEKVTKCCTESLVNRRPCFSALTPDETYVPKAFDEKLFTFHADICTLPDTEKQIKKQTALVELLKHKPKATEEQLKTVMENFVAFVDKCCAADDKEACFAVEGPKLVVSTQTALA
Sequence of Fibroblast growth factor 2 (Homo sapiens) (P09038 whole entry, looked up): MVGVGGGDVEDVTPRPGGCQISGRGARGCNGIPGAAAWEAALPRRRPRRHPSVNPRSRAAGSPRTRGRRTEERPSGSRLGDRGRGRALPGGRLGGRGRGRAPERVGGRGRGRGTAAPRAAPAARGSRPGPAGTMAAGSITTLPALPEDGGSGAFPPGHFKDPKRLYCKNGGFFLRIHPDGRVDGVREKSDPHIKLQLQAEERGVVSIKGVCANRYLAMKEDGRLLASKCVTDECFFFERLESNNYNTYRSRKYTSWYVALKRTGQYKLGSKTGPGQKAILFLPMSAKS
Sequence of Concanavalin-A (Canavalia ensiformis) (P02866 whole entry, looked up): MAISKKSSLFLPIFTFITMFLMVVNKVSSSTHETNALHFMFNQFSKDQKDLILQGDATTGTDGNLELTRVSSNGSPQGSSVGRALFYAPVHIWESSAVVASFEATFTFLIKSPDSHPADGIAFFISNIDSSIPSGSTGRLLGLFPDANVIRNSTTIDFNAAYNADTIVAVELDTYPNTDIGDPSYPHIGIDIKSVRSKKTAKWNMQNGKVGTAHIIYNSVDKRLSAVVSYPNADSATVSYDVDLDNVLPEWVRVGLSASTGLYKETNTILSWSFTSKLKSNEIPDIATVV

Row | SMILES | composite z-score (Albumin (Bos taurus)) | composite Z-score [1] | composite z-score [2] | composite z-score [3] | composite z-score [4] | composite z-score [5] | composite z-score [6] | composite z-score (Sam68 (KHDRBS1)) | composite z-score [7] | composite z-score [8] | composite z-score [9] | composite z-score [10] | composite z-score [11] | composite z-score [12] | composite z-score [13] | composite z-score [14] | z-score [15] | composite z-score (Lefty1) | composite z-score [16] | z-score [17]
1 | Cc1ccc(S[C@]2(C(=O)NC3CC3)CC(=O)N(C(C)C)[C@@H]2c2ccc(CO)cc2I)cc1 | 0.899 | -0.6 (inactive) | -0.364 | -0.2 | 0.7 | 1.16 | 0.048 | 0.238 | -1.06 | 0.0412 | 1.49 | 0.882 | 0.411 | -0.36 | 0.536 | -0.471 | 0.51 | 0.303 | 0.969 | 1.29 (inactive)
2 | C=CCC(OC(C)=O)[C@@H]1[C@@H](N(Cc2cccc3ccccc23)C(=O)c2ccc(-c3ccccc3)cc2)c2cc(OCCCO)ccc2N1C(=O)Cc1ccc2ccccc2c1 (stereo not given in full) | 0.364 | -0.902 (inactive) | 0.0276 | -0.0809 | 0.268 | 0.376 | 0.0109 | -0.518 | 0.0624 | -0.214 | 0.203 | 0.0951 | -0.166 | -0.052 | 0.592 | 0.0824 | 0.412 | -0.415 | -0.194 | 0.223 (inactive)
3 | C=CCC(OC(C)=O)[C@@H]1[C@@H](N(Cc2cccc3ccccc23)C(=O)Cc2ccc(OC)cc2)c2cc(OCCCO)ccc2N1C(=O)Cc1ccc2ccccc2c1 (stereo not given in full) | -0.0328 | 0.181 (inactive) | -0.0584 | -0.159 | 0.0435 | 1.17 | 0.078 | -0.0489 | 0.116 | -0.154 | -0.538 | -0.609 | -0.495 | -0.331 | 0.688 | 0.182 | 0.309 | 0.353 | 0.507 | 0.969 (inactive)
4 | C=C(COC)/C(=C/C[C@@H](OC(C)=O)c1ccccc1OCCO)c1cnc2ccccc2c1 | -0.209 | 0.72 (inactive) | 0.199 | -0.084 | 0.776 | 1.09 | 0.542 | 1.17 | 0.765 | 0.995 | 0.782 | 1.06 | 0.423 | 0.0866 | 1.43 | 1.12 | -0.159 | 1.54 | 1.2 | -1.47 (inactive)
5 | COC(=O)[C@]1(Cc2ccccc2)N=C(c2ccc(OCCCO)cc2)O[C@@H]1c1ccccc1CN=[N+]=[N-] | -0.847 | 0.384 (inactive) | 0.0259 | -0.0017 | 0.403 | 1.98 | -0.0103 | 0.745 | 0.214 | 0.656 | 1.12 | 1.16 | 0.687 | 0.415 | 1.44 | 0.702 | -1.74 | 0.0393 | 0.418 | -1.44 (inactive)
